From publication PMC7862700, “An all-to-all approach to the identification of sequence-specific readers for epigenetic DNA modifications on cytosine”

Tests used:
Experiment in all cases: DAPPL (digital affinity profiling via proximity ligation, sequencing); 10 mM Tris-HCl pH 7.5, 50 mM NaCl, 1 mM DTT, 4% glycerol, room temperature, 30 min; GST-TFs on glutathione beads, 16-mer random dsDNA library, 0.1% formaldehyde crosslink after washing; high values mean tight binding
FEV = target: T1, FEV (Homo sapiens, UniProt Q99581 1-238); conditions: protein: recombinant; tags: N-terminal GST; dsDNA, one strand shown
T1 sequence: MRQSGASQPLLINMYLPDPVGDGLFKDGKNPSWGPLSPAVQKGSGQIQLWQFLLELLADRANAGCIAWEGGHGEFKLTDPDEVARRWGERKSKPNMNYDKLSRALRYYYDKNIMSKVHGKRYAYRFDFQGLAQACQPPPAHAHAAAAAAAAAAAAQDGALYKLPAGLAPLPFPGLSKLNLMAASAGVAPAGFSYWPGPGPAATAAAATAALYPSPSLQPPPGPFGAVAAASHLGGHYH
In short: (§1)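 Human transcription factors were made in yeast as GST fusions, captured on glutathione beads and barcoded with DNA. With a tag-only sample included, the pool was incubated with 200 nmole of a random double-stranded 16-mer DNA library in Tris/NaCl/DTT/glycerol buffer at room temperature for 30 min, then crosslinked with 0.1% formaldehyde after washing, ligated by proximity, amplified and sequenced. For binding signal, each hexamer's read frequency for a factor is divided by its frequency for the tag-only sample.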

ETV5 = ETV5 (Homo sapiens, UniProt P41161 1-510); conditions: protein: recombinant; tags: N-terminal GST; dsDNA, one strand shown
In short: as §1

HSF1 = HSF1 (Homo sapiens, UniProt Q00613 1-529); conditions: protein: recombinant; tags: N-terminal GST; chain copies: 3; dsDNA, one strand shown
In short: as §1

SPIC = target: T2, SPIC (Homo sapiens, UniProt Q8N5J4 1-248); conditions: protein: recombinant; tags: N-terminal GST; dsDNA, one strand shown
T2 sequence: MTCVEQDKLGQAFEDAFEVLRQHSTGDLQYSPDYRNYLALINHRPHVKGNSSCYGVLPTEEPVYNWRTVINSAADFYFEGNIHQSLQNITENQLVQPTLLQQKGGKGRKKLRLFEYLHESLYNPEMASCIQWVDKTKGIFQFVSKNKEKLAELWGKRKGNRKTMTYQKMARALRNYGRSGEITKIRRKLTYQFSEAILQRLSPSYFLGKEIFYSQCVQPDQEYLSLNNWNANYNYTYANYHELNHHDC
In short: as §1

ELF4 = ELF4 (Homo sapiens, UniProt Q99607 1-663); conditions: protein: recombinant; tags: N-terminal GST; dsDNA, one strand shown
In short: as §1

ELK4 = target: T3, ELK4 (Homo sapiens, UniProt P28324-2 1-405); conditions: protein: recombinant; tags: N-terminal GST; dsDNA, one strand shown
T3 sequence: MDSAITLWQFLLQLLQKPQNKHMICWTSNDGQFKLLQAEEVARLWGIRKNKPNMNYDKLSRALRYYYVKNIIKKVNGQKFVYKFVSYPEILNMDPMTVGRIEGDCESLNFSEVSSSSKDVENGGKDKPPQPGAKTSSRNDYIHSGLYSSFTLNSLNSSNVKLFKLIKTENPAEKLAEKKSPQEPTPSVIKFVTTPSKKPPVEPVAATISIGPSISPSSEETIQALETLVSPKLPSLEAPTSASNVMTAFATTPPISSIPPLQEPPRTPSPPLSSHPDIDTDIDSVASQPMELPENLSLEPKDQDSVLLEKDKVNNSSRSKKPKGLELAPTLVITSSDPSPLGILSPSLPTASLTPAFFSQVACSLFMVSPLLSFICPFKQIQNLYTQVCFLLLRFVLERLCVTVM
In short: as §1

ETV2 = target: T4, ETV2 (Homo sapiens, UniProt O00321 1-342); conditions: protein: recombinant; tags: N-terminal GST; dsDNA, one strand shown
T4 sequence: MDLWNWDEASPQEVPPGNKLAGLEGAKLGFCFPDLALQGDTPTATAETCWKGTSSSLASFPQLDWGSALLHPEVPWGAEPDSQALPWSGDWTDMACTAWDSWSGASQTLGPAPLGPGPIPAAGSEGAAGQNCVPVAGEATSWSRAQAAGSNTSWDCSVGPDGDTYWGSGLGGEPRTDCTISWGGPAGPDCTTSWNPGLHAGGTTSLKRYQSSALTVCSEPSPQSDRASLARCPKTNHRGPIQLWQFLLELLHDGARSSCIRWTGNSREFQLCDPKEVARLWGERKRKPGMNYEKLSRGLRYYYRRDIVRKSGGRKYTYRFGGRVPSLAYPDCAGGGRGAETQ
In short: as §1

ELF3 = target: T5, ELF3 (Homo sapiens, UniProt P78545 1-371); conditions: protein: recombinant; tags: N-terminal GST; dsDNA, one strand shown
T5 sequence: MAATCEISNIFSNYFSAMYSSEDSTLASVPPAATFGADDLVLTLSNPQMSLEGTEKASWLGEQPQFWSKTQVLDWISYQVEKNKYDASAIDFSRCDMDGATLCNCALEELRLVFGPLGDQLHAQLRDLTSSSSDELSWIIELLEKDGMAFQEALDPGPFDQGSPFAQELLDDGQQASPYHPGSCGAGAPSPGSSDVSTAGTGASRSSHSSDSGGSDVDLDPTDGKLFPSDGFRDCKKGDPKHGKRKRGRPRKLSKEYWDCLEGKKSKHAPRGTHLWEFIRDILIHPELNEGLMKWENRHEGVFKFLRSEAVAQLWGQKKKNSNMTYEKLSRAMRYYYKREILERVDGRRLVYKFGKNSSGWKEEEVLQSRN
In short: as §1

CRX = CRX (Homo sapiens, UniProt O43186 1-299); conditions: protein: recombinant; tags: N-terminal GST; dsDNA, one strand shown
In short: as §1

ETV1 = ETV1 (Homo sapiens, UniProt P50549 1-477); conditions: protein: recombinant; tags: N-terminal GST; dsDNA, one strand shown
In short: as §1

ERF = target: T6, ERF (Homo sapiens, UniProt P50548 1-548); conditions: protein: recombinant; tags: N-terminal GST; dsDNA, one strand shown
T6 sequence: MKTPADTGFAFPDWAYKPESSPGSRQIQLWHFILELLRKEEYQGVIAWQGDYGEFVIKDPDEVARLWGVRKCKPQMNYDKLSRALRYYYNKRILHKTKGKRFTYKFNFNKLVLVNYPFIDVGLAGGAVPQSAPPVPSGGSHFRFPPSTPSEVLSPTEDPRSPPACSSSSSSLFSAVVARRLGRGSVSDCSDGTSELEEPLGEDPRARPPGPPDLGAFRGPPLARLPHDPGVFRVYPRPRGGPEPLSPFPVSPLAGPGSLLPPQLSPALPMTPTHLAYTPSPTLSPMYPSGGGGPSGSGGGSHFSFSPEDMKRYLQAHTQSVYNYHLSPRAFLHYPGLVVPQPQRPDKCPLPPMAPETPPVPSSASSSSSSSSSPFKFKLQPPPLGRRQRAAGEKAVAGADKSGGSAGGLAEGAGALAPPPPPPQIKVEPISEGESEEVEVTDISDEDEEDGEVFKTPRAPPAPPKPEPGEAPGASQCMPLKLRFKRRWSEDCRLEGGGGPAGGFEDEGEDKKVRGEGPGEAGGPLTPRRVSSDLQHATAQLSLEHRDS
In short: as §1

ETV3L = target: T7, ETV3L (Homo sapiens, UniProt Q6ZN32 1-361); conditions: protein: recombinant; tags: N-terminal GST; dsDNA, one strand shown
T7 sequence: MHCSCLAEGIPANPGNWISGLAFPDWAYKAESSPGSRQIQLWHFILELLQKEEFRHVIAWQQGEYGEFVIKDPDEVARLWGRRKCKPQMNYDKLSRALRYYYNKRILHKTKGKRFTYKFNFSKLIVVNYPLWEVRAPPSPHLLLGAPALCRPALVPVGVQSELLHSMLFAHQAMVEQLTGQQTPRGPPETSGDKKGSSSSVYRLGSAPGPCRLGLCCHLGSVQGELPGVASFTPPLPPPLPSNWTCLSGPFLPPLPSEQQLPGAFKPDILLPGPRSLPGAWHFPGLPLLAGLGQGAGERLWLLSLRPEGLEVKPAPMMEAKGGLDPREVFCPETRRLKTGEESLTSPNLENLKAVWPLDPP
In short: as §1

ETS2 = target: T8, ETS2 (Homo sapiens, UniProt P15036 1-469); conditions: protein: recombinant; tags: N-terminal GST; dsDNA, one strand shown
T8 sequence: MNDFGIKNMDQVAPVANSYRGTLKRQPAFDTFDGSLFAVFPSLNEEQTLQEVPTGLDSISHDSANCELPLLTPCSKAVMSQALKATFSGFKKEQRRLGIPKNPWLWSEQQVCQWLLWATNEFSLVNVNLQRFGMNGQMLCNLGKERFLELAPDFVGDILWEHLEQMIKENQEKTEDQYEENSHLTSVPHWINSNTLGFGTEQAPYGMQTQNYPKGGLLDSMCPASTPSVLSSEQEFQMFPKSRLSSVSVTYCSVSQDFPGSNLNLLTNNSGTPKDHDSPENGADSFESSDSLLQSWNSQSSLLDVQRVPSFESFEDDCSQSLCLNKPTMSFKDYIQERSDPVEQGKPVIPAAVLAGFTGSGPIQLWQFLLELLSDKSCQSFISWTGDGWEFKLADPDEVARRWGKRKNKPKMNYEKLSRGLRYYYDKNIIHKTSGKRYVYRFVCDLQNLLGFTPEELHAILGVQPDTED
In short: as §1

SPDEF = target: T9, SPDEF (Homo sapiens, UniProt O95238 1-335); conditions: protein: recombinant; tags: N-terminal GST; dsDNA, one strand shown
T9 sequence: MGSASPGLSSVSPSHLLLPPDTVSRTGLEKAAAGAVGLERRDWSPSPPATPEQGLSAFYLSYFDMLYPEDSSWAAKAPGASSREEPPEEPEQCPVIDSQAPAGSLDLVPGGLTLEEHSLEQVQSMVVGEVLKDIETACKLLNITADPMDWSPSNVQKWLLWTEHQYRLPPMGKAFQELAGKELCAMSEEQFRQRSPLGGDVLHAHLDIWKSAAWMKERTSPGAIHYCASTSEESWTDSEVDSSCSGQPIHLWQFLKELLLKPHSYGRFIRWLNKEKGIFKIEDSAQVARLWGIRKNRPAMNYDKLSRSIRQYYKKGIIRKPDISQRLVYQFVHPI
In short: as §1

ETV7 = target: T10, ETV7 (Homo sapiens, UniProt Q9Y603 1-341); conditions: protein: recombinant; tags: N-terminal GST; dsDNA, one strand shown
T10 sequence: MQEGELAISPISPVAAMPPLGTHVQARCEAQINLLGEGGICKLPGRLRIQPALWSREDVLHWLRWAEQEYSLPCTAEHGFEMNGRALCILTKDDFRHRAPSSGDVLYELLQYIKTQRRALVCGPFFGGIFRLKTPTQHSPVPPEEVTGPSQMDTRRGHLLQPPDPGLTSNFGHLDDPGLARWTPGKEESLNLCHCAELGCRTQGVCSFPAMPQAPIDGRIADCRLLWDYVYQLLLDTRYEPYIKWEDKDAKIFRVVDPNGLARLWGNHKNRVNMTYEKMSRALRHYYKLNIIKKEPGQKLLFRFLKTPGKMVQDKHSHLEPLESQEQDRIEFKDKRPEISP
In short: as §1

ELF5 = target: T11, ELF5 (Homo sapiens, UniProt Q9UKW6-2 1-255); conditions: protein: recombinant; tags: N-terminal GST; dsDNA, one strand shown
T11 sequence: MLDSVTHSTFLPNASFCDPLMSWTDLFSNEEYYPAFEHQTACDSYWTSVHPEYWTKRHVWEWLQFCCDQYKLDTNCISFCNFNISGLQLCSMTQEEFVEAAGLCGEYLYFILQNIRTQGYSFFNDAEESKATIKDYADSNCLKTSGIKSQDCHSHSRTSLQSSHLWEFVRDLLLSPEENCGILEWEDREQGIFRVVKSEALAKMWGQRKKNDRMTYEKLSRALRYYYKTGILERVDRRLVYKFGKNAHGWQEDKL
In short: as §1

ETV3 = target: T12, ETV3 (Homo sapiens, UniProt P41162-2 1-143); conditions: protein: recombinant; tags: N-terminal GST; dsDNA, one strand shown
T12 sequence: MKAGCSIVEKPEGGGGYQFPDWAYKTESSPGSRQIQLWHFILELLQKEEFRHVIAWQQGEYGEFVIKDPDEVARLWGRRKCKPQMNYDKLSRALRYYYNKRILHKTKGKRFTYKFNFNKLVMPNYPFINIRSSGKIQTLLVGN
In short: as §1

ETV6 = ETV6 (Homo sapiens, UniProt P41212 1-452); conditions: protein: recombinant; tags: N-terminal GST; dsDNA, one strand shown
In short: as §1

ELF4, sequence (Q99607 whole entry): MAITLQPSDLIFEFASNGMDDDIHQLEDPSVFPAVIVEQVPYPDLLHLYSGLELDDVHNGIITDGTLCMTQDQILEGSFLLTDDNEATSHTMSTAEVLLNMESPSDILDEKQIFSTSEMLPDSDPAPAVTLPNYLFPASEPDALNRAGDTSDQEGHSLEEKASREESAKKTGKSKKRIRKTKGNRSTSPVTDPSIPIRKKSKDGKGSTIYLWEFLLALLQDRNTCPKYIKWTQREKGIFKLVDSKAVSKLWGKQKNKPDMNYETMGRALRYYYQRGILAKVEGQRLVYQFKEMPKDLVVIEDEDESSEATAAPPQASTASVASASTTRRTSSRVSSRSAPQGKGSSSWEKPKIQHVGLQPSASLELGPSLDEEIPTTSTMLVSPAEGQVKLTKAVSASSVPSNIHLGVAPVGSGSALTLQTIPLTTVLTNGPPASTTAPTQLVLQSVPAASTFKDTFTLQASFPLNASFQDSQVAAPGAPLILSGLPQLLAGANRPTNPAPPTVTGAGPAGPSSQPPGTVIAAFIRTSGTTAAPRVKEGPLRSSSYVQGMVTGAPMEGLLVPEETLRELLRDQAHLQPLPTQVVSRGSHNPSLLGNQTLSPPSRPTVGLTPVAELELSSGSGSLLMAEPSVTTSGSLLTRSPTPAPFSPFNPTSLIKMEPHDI
ETV6, sequence (P41212 whole entry): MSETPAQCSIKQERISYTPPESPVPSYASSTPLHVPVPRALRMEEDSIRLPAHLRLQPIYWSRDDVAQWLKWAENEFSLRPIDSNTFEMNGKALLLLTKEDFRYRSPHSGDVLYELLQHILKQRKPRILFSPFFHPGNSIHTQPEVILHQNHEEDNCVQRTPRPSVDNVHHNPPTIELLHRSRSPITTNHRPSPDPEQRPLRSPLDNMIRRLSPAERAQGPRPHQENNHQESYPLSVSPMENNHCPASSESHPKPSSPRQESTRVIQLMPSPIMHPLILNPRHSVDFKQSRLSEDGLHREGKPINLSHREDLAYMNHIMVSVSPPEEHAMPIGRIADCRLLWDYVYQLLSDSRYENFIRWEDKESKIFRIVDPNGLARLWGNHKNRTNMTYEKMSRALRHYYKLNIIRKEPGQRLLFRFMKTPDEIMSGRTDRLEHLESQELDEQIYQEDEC
HSF1, sequence (Q00613 whole entry): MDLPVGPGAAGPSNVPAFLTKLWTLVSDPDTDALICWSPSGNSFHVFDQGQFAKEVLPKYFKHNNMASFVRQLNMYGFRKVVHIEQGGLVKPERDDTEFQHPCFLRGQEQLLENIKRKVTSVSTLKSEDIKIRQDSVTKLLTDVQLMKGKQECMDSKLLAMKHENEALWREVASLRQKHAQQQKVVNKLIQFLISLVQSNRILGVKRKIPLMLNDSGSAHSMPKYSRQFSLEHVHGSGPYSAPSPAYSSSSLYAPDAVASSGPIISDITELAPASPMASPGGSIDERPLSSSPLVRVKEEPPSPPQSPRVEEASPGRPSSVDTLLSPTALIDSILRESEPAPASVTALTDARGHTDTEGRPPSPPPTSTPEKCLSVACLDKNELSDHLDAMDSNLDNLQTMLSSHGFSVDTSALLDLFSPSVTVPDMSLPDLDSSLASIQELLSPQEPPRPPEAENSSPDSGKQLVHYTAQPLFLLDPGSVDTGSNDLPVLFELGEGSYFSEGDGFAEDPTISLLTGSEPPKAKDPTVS
ETV5, sequence (P41161 whole entry): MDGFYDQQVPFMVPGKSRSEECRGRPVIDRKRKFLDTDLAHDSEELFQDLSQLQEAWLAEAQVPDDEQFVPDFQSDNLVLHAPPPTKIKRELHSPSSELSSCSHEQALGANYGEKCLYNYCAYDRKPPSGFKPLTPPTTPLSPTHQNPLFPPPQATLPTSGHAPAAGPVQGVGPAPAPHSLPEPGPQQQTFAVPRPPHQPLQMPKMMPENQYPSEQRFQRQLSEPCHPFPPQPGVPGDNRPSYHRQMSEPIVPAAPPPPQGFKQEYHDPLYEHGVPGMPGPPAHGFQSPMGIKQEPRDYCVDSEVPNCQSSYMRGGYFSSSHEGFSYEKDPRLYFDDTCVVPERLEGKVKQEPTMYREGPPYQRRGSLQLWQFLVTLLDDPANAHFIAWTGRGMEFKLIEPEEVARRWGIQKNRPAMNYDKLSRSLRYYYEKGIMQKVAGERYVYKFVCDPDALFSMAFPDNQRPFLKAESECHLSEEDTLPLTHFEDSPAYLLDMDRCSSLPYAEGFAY
ETV1, sequence (P50549 whole entry): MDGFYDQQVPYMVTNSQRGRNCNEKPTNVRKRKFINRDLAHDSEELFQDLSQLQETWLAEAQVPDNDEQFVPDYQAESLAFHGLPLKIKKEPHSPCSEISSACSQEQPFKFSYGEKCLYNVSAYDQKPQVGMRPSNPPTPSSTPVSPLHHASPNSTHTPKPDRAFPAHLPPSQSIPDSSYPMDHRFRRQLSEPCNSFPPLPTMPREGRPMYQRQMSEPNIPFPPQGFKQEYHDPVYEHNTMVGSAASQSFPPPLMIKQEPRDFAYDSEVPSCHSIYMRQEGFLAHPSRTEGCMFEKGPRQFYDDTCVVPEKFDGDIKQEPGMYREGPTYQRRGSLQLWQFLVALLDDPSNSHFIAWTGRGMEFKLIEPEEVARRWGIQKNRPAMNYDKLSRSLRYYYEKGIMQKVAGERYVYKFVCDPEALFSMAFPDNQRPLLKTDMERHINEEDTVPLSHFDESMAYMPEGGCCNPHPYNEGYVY
CRX, sequence (O43186 whole entry): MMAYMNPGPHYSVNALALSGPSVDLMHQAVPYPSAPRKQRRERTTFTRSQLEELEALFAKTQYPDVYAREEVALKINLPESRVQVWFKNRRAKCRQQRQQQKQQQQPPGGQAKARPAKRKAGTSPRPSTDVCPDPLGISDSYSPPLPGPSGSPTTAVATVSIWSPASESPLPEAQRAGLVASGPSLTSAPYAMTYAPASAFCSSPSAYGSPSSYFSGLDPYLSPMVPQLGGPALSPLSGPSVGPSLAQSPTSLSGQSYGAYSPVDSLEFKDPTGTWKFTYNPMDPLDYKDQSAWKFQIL

CCTGAC
binding signal (FEV): 1.5 fold enrichment (6-mer frequency, TF over GST control)
binding signal (ETV5): 1.71 fold enrichment (6-mer frequency, TF over GST control)
binding signal (HSF1): 1.2 fold enrichment (6-mer frequency, TF over GST control)
binding signal (SPIC): 1.3 fold enrichment (6-mer frequency, TF over GST control)
binding signal (ELF4): 1.42 fold enrichment (6-mer frequency, TF over GST control)
binding signal (ELK4): 1.5 fold enrichment (6-mer frequency, TF over GST control)
binding signal (ETV2): 1.61 fold enrichment (6-mer frequency, TF over GST control)
binding signal (ELF3): 1.7 fold enrichment (6-mer frequency, TF over GST control)
binding signal (CRX): 1.11 fold enrichment (6-mer frequency, TF over GST control)
binding signal (ETV1): 1.61 fold enrichment (6-mer frequency, TF over GST control)
binding signal (ERF): 1.37 fold enrichment (6-mer frequency, TF over GST control)
binding signal (ETV3L): 1.59 fold enrichment (6-mer frequency, TF over GST control)
binding signal (ETS2): 1.56 fold enrichment (6-mer frequency, TF over GST control)
binding signal (SPDEF): 1.51 fold enrichment (6-mer frequency, TF over GST control)
binding signal (ETV7): 1.46 fold enrichment (6-mer frequency, TF over GST control)
binding signal (ELF5): 1.63 fold enrichment (6-mer frequency, TF over GST control)
binding signal (ETV3): 1.44 fold enrichment (6-mer frequency, TF over GST control)
binding signal (ETV6): 1.6 fold enrichment (6-mer frequency, TF over GST control)
